# Test results reported in the supplement of paper PMC10338343.
# ± gives the standard deviation.
# Tested on: MILI (PIWIL2) piRISC loaded with L1MC piRNA (26 nt)
# Experiment: pre-steady-state target cleavage rate (min^-1); guide: L1MC piRNA 5'p-UAACUAAAUACUAUGCAAGCUGUAGG; MIWI and MILI are mouse PIWI proteins and EfPiwi is from a freshwater sponge; tags in brackets are library labels; higher = faster piRNA-guided slicing of the target
# Conditions: auxiliary factor: 500 nM mouse GTSF1
# In short: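 Cleave-'n-Seq reactions paired 0.1 nM transcribed, DNA-blocked target RNA library with 1 nM active affinity-purified piRISC holding one synthetic guide, plus or minus 500 nM GTSF1 partner protein, in HEPES–potassium acetate buffer at 33 °C for 0–8 or 0–960 min. After sequencing of uncleaved targets and normalisation to depth and weakly complementary targets, the pre-steady-state cleavage rate was taken from a burst-and-steady-state fit. Three trials were pooled, and k3 was capped at 0.0001 min^-1.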
row,Sequence,pre-steady-state target cleavage rate
1,UCCUGGAACAGCUUGCAUAGUAAAAAGUUA,0.0663 ± 0.018
2,UCCUGGAUGUCGAUGCAUAGUAUUUAGGUA,0.0275 ± 0.011
3,UCCUCCUACAGCAUGCAUAGUAUUUUCAAA,0.138 ± 0.03
4,UCCUGGUACAGCUUGCAUUGUAUUUACAAA,0.0165 ± 0.0077
5,UCCUGGAUGACCUUGCAUAGUAUUUAGUAA,0.152 ± 0.019
6,UCCUGGAUGUGCUUGCAUAGUAUUUACUUA,0.0325 ± 0.0094
7,UCCUGGAUGACGUUGCAUAGUAUUUAGUAA,0.136 ± 0.022
8,UCCUGGAUCAGCUUGCAUAGUAUUUCAGUUA,0.162 ± 0.028
9,UCCUGGAUCACCUUGCAUAGUAUUUACAAA,0.131 ± 0.031
10,UCCUGGUACAGCUUGGAUAGUAUUUAGAUA,0.118 ± 0.038
11,UCCUGCUACAGCUUGCAUACAUUUUAGUUA,0.0121 ± 0.0061
12,UCCUGGAUCAGCAUGCAUAGUAUUUUCAAA,0.0716 ± 0.018
13,UCCUGGUACAGCUUGCAUAGUAUAAACAAA,0.0195 ± 0.0074
14,UCCUGGAUGAGCUUGCAUUGUAUUUACUUA,0.031 ± 0.012
15,UCCUGGAUGAGCUUGCAUUGUUUUUAGUUA,0.0047 ± 0.0044
16,UCCUGGUACAGCUUGCAUAGUUUUUUCAAA,0.0153 ± 0.0075
17,UCCUGGUAGAGCUUGCAUAGUAUUUAGAAA,0.128 ± 0.028
18,UCCUGGAUGUCCUUGCAAACUAUUUAGUUA,0.00732 ± 0.0037

row,Sequence,pre-steady-state target cleavage rate
1,UCCUGGUACUGCUUGCAUAGUAUUUACAAA,0.00977 ± 0.0049
2,UCCUGGAUGUCGUUGCAUAGUAUUCAGUUA,0.0553 ± 0.018
3,UCCUCCUACAGCUUGCAAUGUAUUUAGAAA,0.0725 ± 0.016
4,UCCUGGUACAGCUUGCAUAGUAUUAUGAAA,0.00782 ± 0.0056
5,UCCUGGAUGUCGUUGCAUAGUAUCUAGUUA,0.11 ± 0.019
6,UCCUGGAUCAGGAAGCAUAGUAUUUACAAA,0.00413 ± 0.0036
7,UCCUGGUACACCUUGCAUAGUAUUUACUUA,0.108 ± 0.041
8,UCCUGGAUCAGCUUGCUAUGUAUUUAGAAA,0.00524 ± 0.0033
9,UCCUCCUACAGCUUGCAUAGUAAAAAGAAA,0.075 ± 0.02
10,UCCUGGAACAGCUUGCAUAGUAUUAUCUAA,0.0368 ± 0.012
11,UCCUCCUACAGCUUGCUAUGUAUUUACAAA,0.00653 ± 0.0036
12,UCCUGGAUGUCCAUGCAAAGUAUUUAGUUA,0.0101 ± 0.0043
13,UCCUGGAUGAGCUUGCAUUGAAUUUAGUUA,0.00697 ± 0.0027
14,UCCUGGAUGUGCAAGCAUAGUAUUUAGUAA,0.0583 ± 0.013
15,UCCUGCUACAGCUUGCAAUCUAUUUACAAA,0.00954 ± 0.0044
16,UCCUGGAUCAGCUUGCAUAGAAUUUAGAAA,0.0123 ± 0.0052
17,UCCUGGAACAGCAAGCAUAGUAUUUUCAAA,0.0642 ± 0.018
18,UCCUGGAUGUCGAAGCAUAGUAUUGUAGUUA,0.00801 ± 0.0041

# Same assay, conditions: auxiliary factor: none (no GTSF1)
row,Sequence,pre-steady-state target cleavage rate
1,UCCUGGAUGUCGAACGUAUCUAAUUAGUUA,< 0.0001
2,UCCUGGAUGUCGUUGCAUAGUGAUUUAGUUA,0.0042 ± 0.0032
3,UCCUGGAUGUCGAACGUGAGUAUUUAGUUA,< 0.0001
